Source: PubChem
Shown are actives, neighbours in structure and some others; about 19% of the full set was active somewhere.
HepG2 tox: kills HepG2 cells in TGF-b inhibitor counter-screen; HepG2 CAGA-GFP viability, ATP luminescence, 18 h; Potency, µM (series often up to 46.1 µM), without a hit: top-dose activity change, negative = cytotoxicity, actives largely listed as cytotoxic; 410,000 compounds, 0.76% hits; AID 588856; note: potency is the fitted concentration of half-maximal effect
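HepG2 CAGA-GFP cells (1000/well, DMEM with 1% FBS) received compound, then TGF-beta at 500 pg/mL final, and were incubated 18 hours at 37 degrees C. Viability was read by CellTiter-Glo luminescence. Media-only wells were set as complete cell-killing and DMSO as no toxicity.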
IL1B secr inh: inflammasome signaling inhibition, IL-1 beta readout; THP-1 LPS/ATP IL-1B secretion, AlphaLISA, 16 h; stronger effect = lower value; activity change, % at 57.5 µM; 360,000 compounds, 4.7% hits; AID 743279; in the data active = activity change below about -50%; inconclusive = mostly about -30% to -49%; note: % is set by controls: 0 for no effect and ±100 for the full control effect
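THP-1 cells pretreated 1 hr with compounds (up to 57.5 uM final), then stimulated with LPS (250 ng/mL final) plus ATP (1.25 mM final); secreted IL-1B measured by AlphaLISA after 16 hr, decreased signal indicating inhibition.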
TGFb inhibitor: inhibitors of TGF-b signaling; Potency, µM (highest dose often 46.1 µM), without a hit: top-dose activity, negative = inhibition, usual class: inhibitors; AID 588855; 410,000 compounds, 1.2% hits; HepG2 CAGA-GFP TGF-b/SMAD3 reporter, GFP fluorescence, 18 h; TGF-beta stimulated, 500 pg/mL final; note: potency is the fitted concentration of half-maximal effect; % is set by controls: 0 for no effect and ±100 for the full control effect; nearly all actives have a fitted effect of over 65% in size
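HEPG2 CAGA-GFP, 1000 cells/well; 2 h settle, 37 C; cpd via pin tool; TGF-b 500 pg/mL final; 18 h, 37 C; GFP imaging ex488/em500-530; %Activity normalised to -TGF-b and +DMSO controls; CRC fit, curve class.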
DT40 TDP1 no CPT: qHTS for Inhibitors of human tyrosyl-DNA phosphodiesterase 1 (TDP1): qHTS in cells in absence of CPT; DT40 Tdp1-/- hTDP1 cells, no CPT, ATP luminescence, 48 h; Potency, µM (series often up to 46.2 µM), inactives show at the highest dose activity change, negative = growth inhibition, usual class: inhibitors; 420,000 compounds, 15% hits; note: potency is the fitted concentration of half-maximal effect; % is set by controls: 0 for no effect and ±100 for the full control effect; nearly all actives have a fitted effect of over 55% in size
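Compound effects on proliferation are scored in DT40 Tdp1-/-;hTDP1 cells in the absence of CPT. ATP levels (CellTiter-Glo luminescence) are recorded after a ≥48 hr, 37 °C incubation.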
DT40 TDP1 CPT: growth inhibition of DT40 Tdp1-/-;hTDP1 cells with camptothecin (screen for TDP1 inhibitors); chicken DT40 Tdp1-/-;hTDP1 cells + 20 nM CPT, ATP luminescence, 48 h; Potency, µM (highest dose often 46.2 µM), inactives show top-dose activity change, negative = growth inhibition, most hits filed as inhibitors; 420,000 compounds, 12% hits; AID 686979; note: potency is the fitted concentration of half-maximal effect; % is set by controls: 0 for no effect and ±100 for the full control effect; nearly all actives have a fitted effect of over 55% in size
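Cell growth measured by CellTiter-Glo luminescence after a minimum 48 h, 37 C compound exposure with 20 nM CPT in Tdp1-knockout DT40 cells stably expressing hTDP1, seeded 400/well; qHTS titration format.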
TDP1 block: blocks human tyrosyl-DNA phosphodiesterase 1. Potency, µM (highest dose often 130 µM), for the others: at the top dose activity change, negative = inhibition, hits mostly inhibitors. 350,000 compounds, 0.28% hits. recombinant TDP1, AlphaScreen DNA substrate cleavage. AID 485290; note: potency is the fitted concentration of half-maximal effect; % is set by controls: 0 for no effect and ±100 for the full control effect; nearly all actives have a fitted effect of over 40% in size
Target sequence (Q9NUW8 whole entry, looked up): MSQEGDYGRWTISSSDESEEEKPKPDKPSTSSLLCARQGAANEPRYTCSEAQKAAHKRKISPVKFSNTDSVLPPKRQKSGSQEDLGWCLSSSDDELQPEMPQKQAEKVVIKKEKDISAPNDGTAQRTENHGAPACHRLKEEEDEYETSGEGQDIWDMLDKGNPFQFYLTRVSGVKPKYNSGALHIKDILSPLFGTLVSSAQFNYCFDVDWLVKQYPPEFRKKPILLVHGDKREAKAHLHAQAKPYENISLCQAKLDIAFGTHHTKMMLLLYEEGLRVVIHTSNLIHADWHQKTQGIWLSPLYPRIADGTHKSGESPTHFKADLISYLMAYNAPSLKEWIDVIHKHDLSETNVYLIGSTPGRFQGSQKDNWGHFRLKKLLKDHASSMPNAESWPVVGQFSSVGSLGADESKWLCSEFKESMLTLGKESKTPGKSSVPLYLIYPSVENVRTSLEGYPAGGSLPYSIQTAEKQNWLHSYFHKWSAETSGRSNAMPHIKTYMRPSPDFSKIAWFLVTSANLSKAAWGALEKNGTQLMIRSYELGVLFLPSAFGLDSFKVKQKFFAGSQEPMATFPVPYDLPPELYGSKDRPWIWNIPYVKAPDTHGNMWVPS
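Enzyme-compound mixtures sat 15 min at room temperature, followed by a 5 min reaction with 15 nM final substrate and 10 min with AlphaScreen beads. Recombinant human Tdp1 was used at 1 nM final.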
* hit, by the source's call; ? = inconclusive; . = no result shown; [ ] = dose if it differs, or a comment. Unless noted, calls come from the whole dose curve; as a rule, active = well fitted curve in the direction sought with a large enough effect; inconclusive = small, poorly fitted or top-dose-only effect, or another doubt; inactive = no such curve, though single readings can be large; an effect the other way counts as inactive or inconclusive.

SMILES	HepG2 tox	IL1B secr inh	TGFb inhibitor	DT40 TDP1 no CPT	DT40 TDP1 CPT	TDP1 block
CCNc1nc(NCC)n2c(SCC(=O)Nc3cc(OC)ccc3OC)nnc2n1	-20%	-7	8%	-18%	?	.
CC(Oc1ccccc1F)C(=O)Nc1ccc(-c2nc3ccccc3s2)cc1 (centres undefined)	-29%	.	-11%	-26%	-21%	3%
CCCN(CCC)C(=O)Cn1c(=O)c2ccccc2n2c(=S)sc(-c3ccccc3C)c12	-2%	21	-12%	15µM*	10µM*	1%
CCC(Sc1nc2ccsc2c(=O)n1-c1ccc(Cl)c(C)c1)C(=O)NCc1ccco1 (centres undefined)	-17%	-71*	-18%	?	?	8%
COCCCNC(=O)CCn1c(=O)c2ccccc2n(CC(=O)Nc2cc(Cl)ccc2OC)c1=O	-37%	.	0%	-27%	-10%	6%
COC(=O)c1cc(C(=O)NCCN2C(=O)S/C(=C\c3cccs3)C2=O)cc([N+](=O)[O-])c1	-1%	-12	-4%	?	?	0%
CCOc1cc(C(c2c(C)[nH][nH]c2=O)c2c(C)[nH][nH]c2=O)ccc1O	-2%	-63*	-5%	-8%	-19%	6%
COc1ccc(CCNC(=O)c2cc(=O)[nH]c3ccc(S(=O)(=O)N4CCCCC4)cc23)cc1OC	-2%	.	?	-17%	2%	3%
CC1(c2ccccc2)CC(C)(C)N2C(=O)/C(=C3\SC(=S)NC3=O)c3cccc1c32 (centres undefined)	4%	22	10%	15µM*	23µM*	4%
CCC(=O)OC1=C(C(C)=O)N(Cc2ccccc2)S(=O)(=O)c2ccccc21	-1%	.	1%	?	18µM*	3%
O=C(NC1CC(=O)N(c2ccc(F)cc2)C1)C(=O)c1c[nH]c2ccccc12 (centres undefined)	-1%	17	7%	-26%	-9%	2%[0.505 µM]
COc1ccc(CNC(=O)C(CC(C)C)NS(=O)(=O)c2ccc3c(c2)CCN3C(C)=O)cc1 (centres undefined)	-2%	.	-3%	-9%	-19%	-5%
OCc1nc2ccccc2n1CCOc1ccccc1	0%	-24	2%	?	6%	.
COc1ccc(C2NC(=O)NC(c3ccccc3)=C2c2nc3ccccc3s2)cc1 (centres undefined)	-32%	?	-15%	?	14µM*	7%
Cc1ccc(-c2nc(S(=O)(=O)c3ccc(C)cc3)c(N3CCCCC3)o2)cc1	-17%	.	-3%	7.3µM*	6.5µM*	5%[12.3 µM]
Cc1nc(NC(=O)c2cc3c(s2)CCCCC3)sc1C(=O)N(C)C	-19%	-53*	14%	?	?	0%
CCc1cccc2c(-c3ccc(F)cc3)nc(SCC(=O)Nc3ccccc3)nc12	-14%	.	-7%	-25%	?	5%
O=C(NC(=S)N1CCN(c2ccc(O)cc2)CC1)c1cccs1	-10%	23	?	?	?	.
COc1cc(C(=O)NCCSc2ccc(F)cc2)cc(OC)c1OC	2%	7	-2%	?	?	.
CC(C)c1ccc(NC(=O)c2ccc(NS(C)(=O)=O)cc2)cc1	-2%	-10	-2%	4.6µM*	2.9µM*	0%
Cc1c(Cl)cccc1NC(=O)CCN1CCOCC1	6%	1	8%	-2%	-14%	.
Cc1ccccc1C(OCCN(C(C)C)C(C)C)c1ccccc1 (centres undefined)	-16%	-53*	4%	?	?	-7%
CCc1nc2c(cnn2-c2ccc(C)cc2)c(=O)n1Cc1ccccc1	-31%	.	?	?	?	-7%
Cc1oc(-c2ccc(Cl)cc2)nc1CN1CCCC(C(=O)NCc2cccnc2)C1 (centres undefined)	-21%	-72*	?	12µM*	9.2µM*	0%
CCN1CCc2c(OCC(=O)N3N=C(c4cccs4)CC3c3ccc(F)cc3)cccc2C1=O (centres undefined)	-18%	-57*	-15%	18µM*	21µM*	3%
SMILES	HepG2 tox	IL1B secr inh	TGFb inhibitor	DT40 TDP1 no CPT	DT40 TDP1 CPT	TDP1 block
COc1ccc(NC2=Nc3cccc4cccc2c34)cc1	6%	-8	-22%	26µM*	?	1%
O=C(CSc1nc(C(F)(F)F)cc(=O)[nH]1)Nc1ccc2c(c1)OCCO2	1%	16	9%	10%	-4%	9%
COc1cccc(C(=O)NCCS(=O)(=O)NCc2ccccn2)c1	8%	4	4%	2%	0%	.
CC(=O)c1cccc(NC(=O)CSc2nc(C3CC3)nc3ccccc23)c1	-28%	-96*	0%	16µM*	?	-5%
CCCCc1ccc(NC(=O)c2cc3c(=O)n4ccccc4nc3s2)cc1	-5%	.	-11%	-14%	-19%	2%
Cc1cccc(C2NC(=O)c3ccccc3N2)c1 (centres undefined)	-1%	0	?	5.2µM*	3.3µM*	.
Cc1nn(Cc2ccc(Br)cc2)c(C)c1NC(=O)c1nn(C)cc1Cl	0%	-18	-17%	18µM*	?	4%
O=S(=O)(NCC(c1ccco1)N1CCN(c2ccccc2)CC1)c1cc(F)ccc1F (centres undefined)	-20%	.	-18%	?	?	12%
Cc1nc2c(C(=O)NCc3ccccc3Cl)cnn2c(C)c1Cc1c(F)cccc1Cl	6%	.	-22%	8.2µM*	8.2µM*	9%
CCC(=O)Nc1ccc2oc(-c3cccc(C)c3)nc2c1	20µM*	-21	0%	5.8µM*	7.3µM*	2%
CC(=O)c1ccc2c(c1)c(C#N)c1ccccc1[n+]2[O-]	-22%	7	-20%	18µM*	13µM*	.
CCc1nc(N2CCN(C(=O)c3ccccc3)CC2)c(C#N)c2c1COC(C)(C)C2	-29%	0	18%	15µM*	18µM*	5%
COc1ccccc1NS(=O)(=O)c1cc(NC(=O)c2cccnc2)ccc1N1CCCCC1	14%	?	?	23µM*	?	2%
CCOC(=O)c1c(NC(=O)c2ccc(C)cc2)sc2c1CC(C)(C)OC2	2%	-16	?	18µM*	?	?
